The values below come from PubChem BioAssay (NCI).

Compounds without any hit were thinned out: in the full panel of roughly 83,000, 20% have a hit.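 Negative percent growth values reflect cell death: -40 means 40% of the cells present at the start died, and -100 means all died.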 A number with no mark means an inactive call. Active and inactive are the calls of the source. The calls were made as follows: active = growth percent below 10; inactive = the rest.

Common to all, as to assay: NCI-60 one-dose screen, 48 h (100 = growth as untreated, 0 = no growth, -100 = all killed)
Details in all cases: 10 µM unless noted

Assay [1] relates to HCT-15 colon.
In assay [2] the test system is HT29 colon.
In assay [3] the test system is SNB-75 CNS.
Assay [4] relates to SNB-19 CNS.
The subject of assay [5] is U251 CNS.
Assay [6] concerns PC-3 prostate.
Assay [7] has as its system SK-MEL-5 melanoma.
Assay [8] concerns UACC-62 melanoma.
Assay [9] deals with LOX IMVI melanoma.
Assay [10] relates to SK-MEL-28 melanoma.

Turning to `O=[N+]([O-])c1ccc(N/N=C\c2ccc(O)cc2O)nc1`, the growth was 29.8% in assay [1]; 90.2% in [2]; 53.6% in assay [3]; 58.6% in assay [4]; 28.4% in assay [5]; 49.5% in [6]. The growth in [7] was 13.7%; in assay [8], 43.9%; in assay [9], 24.7%; in assay [10], 64.1%.

As to `CC(=O)c1ccc(Br)c([N+](=O)[O-])c1`, the growth in [1] is 104%; in [2], 98%; in assay [3], 92.7%; in [4] it was 98.7%; in assay [5], 104%; in [6] it was 104%. Besides, the growth in assay [7] is 99.9%; in assay [8] it was 111%; in assay [9], 90%; in assay [10], 118%.

As for `CC(=O)OC[C@H]1O[C@@H](n2c(=O)cc(N)[nH]c2=O)C(OC(C)=O)[C@@H]1OC(C)=O` (stereo not given in full), the growth was 99.7% in assay [1]; 106% in assay [2]; 75.9% in assay [3]; 98.7% in assay [4]; 97.7% in assay [5]; 95.3% in assay [6]. The growth in assay [7] is 99.5%; in [8] it was 94.6%; in assay [9], 99.9%; in assay [10], 110%.

On to `Clc1ccc(C2=NN[C@H](c3cn(-c4ccccc4)nc3-c3ccccc3)C2)cc1`, for which the growth in assay [1] was 70.5%; in assay [2], 69.5%; in assay [3], 41%; in assay [4], 76.9%; in assay [5] it was 49.3%; in assay [6], 36.7%. In addition, the growth in assay [7] was 80.8%; in [8] it was 76.5%; in [9], 49.7%; in assay [10], 39%.

Consider `COc1ccccc1/C=C/C(=O)CCC(=O)O`, for which the growth in assay [1] is 113%; in assay [2] it was 107%; in assay [3], 98.5%; in assay [4], 114%; in assay [5] it was 107%; in assay [6] it was 94.5%. Further, the growth in [7] is 109%; in assay [8], 108%; in [9] it was 99.8%; in assay [10], 110%.

For `COc1cc(NCCC2CCCCN2)c2ncccc2c1OC` (stereo not given), the growth in assay [1] was 86.1%; in [2] it was 73.7%; in assay [3], 156%; in assay [4], 91.8%; in assay [5], 33.5%; in assay [6], 68.2%. Besides, the growth was 77.8% in assay [7], 81.1% in [8], 15% in [9] and 107% in [10].

On to `CN1C2CCC1/C(=C\c1ccc(Cl)cc1)C(=O)/C2=C/c1ccc(Cl)cc1`, for which the growth in [1] was 54.2%; in assay [2], 47.1%; in assay [3], 71.6%; in [4], 64.1%; in [5], 13.6%; in assay [6] it was 51.8%. The growth in assay [7] is 66.9%; in [8], 47.4%; in [9], 35.1%; in [10], 91.6%.

Turning to `NC(=O)c1ccc[n+](Cc2ccccc2)c1`, the growth in assay [1] is 96.7%; in assay [2], 101%; in [3], 95.1%; in [4] it was 106%; in assay [5] it was 92.8%; in assay [6], 94.6%. Also, the growth in [7] is 97.6%; in assay [8], 99.7%; in [9], 95.6%; in assay [10], 103%.

As to `COc1ccccc1CNCCCN1C(=O)c2ccc3c4c(ccc(c24)C1=O)C(=O)N(CCCOCCCCOCCCN)C3=O`, the growth in assay [1] is -52.7% (active); in assay [2], -55% (active); in assay [3], -5.57% (active); in assay [4], -11.1% (active); in assay [5], -48.6% (active); in assay [6], 3.91% (active). Besides, the growth in assay [7] was -98.7% (active); in assay [8], -79.8% (active); in assay [9] it was -34.3% (active); in assay [10] it was -4.3% (active).

Regarding `CC(=O)C1CCC2C3CC(C)=C4CC(O)CCC4(C)C3CCC12C` (stereo not given), the growth was 100% in assay [1]; 96.4% in [2]; 100% in [3]; 97.5% in assay [4]; 97.5% in assay [5]; 88.2% in [6]. For the same compound, the growth in [7] is 99.4%; in assay [8], 91.6%; in assay [9] it was 92.1%; in assay [10], 105%.

Consider `CC[C@]1(O)C[C@H]2CN(CCc3c([nH]c4ccccc34)C(C(=O)OC)(c3cc4c(cc3OC)N(C)[C@H]3[C@@](O)(C(=O)OC)[C@H](OC(C)=O)[C@]5(CC)[C@@H]6C[C@@H]6CN6CC[C@]43[C@@H]65)C2)C1` (stereo not given in full), for which the growth in assay [1] was 19.5%; in assay [2], 7.29% (active); in assay [3], -14.6% (active); in [4] it was 24%; in [5] it was 13.7%; in assay [6], 18.9%. For the same compound, the growth in assay [7] was -80.1% (active); in assay [8] it was 14.5%; in assay [9] it was 5.88% (active); in assay [10], 53.7%.

Consider `C#CCNc1nc(NCCNC(=O)CCl)nc(N(C)CCCCc2ccccc2)n1`, for which the growth in assay [1] is 92.4%; in [2], 109%; in [3] it was 104%; in assay [4], 99.3%; in assay [5], 98.6%; in assay [6] it was 107%. The growth in assay [7] was 53.8%; in assay [8], 91.7%; in [9], -12.5% (active); in [10], 104%.

In the case of `O=C(Nc1ccc(Cl)cc1)c1cc(-c2ccc(Cl)cc2)c2sc(=O)[nH]c2n1`, the growth is 7.94% (active) in [1]; -24% (active) in assay [2]; 10.5% in [3]; 8% (active) in [4]; 0.838% (active) in [5]; -13.5% (active) in [6]. Also, the growth in assay [7] is -19.6% (active); in assay [8] it was -14.7% (active); in assay [9], 13.4%; in assay [10], 25.2%.

Regarding `CC1=C(O)C(=O)CC1`, the growth in assay [1] was 108%; in assay [2], 101%; in assay [3], 97.9%; in assay [4], 101%; in assay [5], 100%; in assay [6], 80.9%. Further, the growth is 99.5% in assay [7], 110% in assay [8], 99.7% in assay [9] and 100% in [10].

`CCCCCCCC/C=C/CCCCCCCC1=NC(C)(C)CN1c1ccccc1`: the growth was 80.5% in assay [1]; 66.8% in [2]; 90% in assay [3]; 87.8% in [4]; 84.5% in [5]; 64% in assay [6]. Moreover, the growth in assay [7] was 92.4%; in assay [8], 75.2%; in assay [9], 85.3%; in assay [10], 103%.

Turning to `CCN(CC)c1ccc(/C=N/NC(=O)C[N+](C)(C)C)cc1`, the growth was 101% in [1]; 103% in assay [2]; 93.8% in assay [3]; 113% in assay [4]; 102% in assay [5]; 95.7% in [6]. Further, the growth in assay [7] was 104%; in [8], 101%; in assay [9] it was 97%; in assay [10], 108%.

With `CC(C)CC(=O)C(CCc1ccccn1)C(C)C` (stereo not given), the growth in assay [1] is 101%; in assay [2] it was 98.3%; in assay [3], 111%; in assay [4] it was 108%; in assay [5], 107%; in assay [6], 99.7%. The growth in assay [7] was 103%; in assay [8] it was 103%; in assay [9], 96.5%; in [10], 109%.

As for `CCN1C(=O)N(CC)C2C1NN=c1s/c(=C\c3ccco3)c(=O)n12` (stereo not given), the growth in assay [1] is 19.9%; in assay [2], 8.57% (active); in assay [3], -1.06% (active); in assay [4], 22.7%; in assay [5], 22.7%; in assay [6], 17.7%. The growth is 12.8% in [7], 29.2% in [8], 40.4% in [9] and 58.9% in [10].

Turning to `CCOC(OCC)c1cnc2nc(NC(C)=O)[nH]c(=O)c2n1`, the growth is 98.7% in assay [1]; 90.6% in assay [2]; 91.5% in [3]; 99.4% in assay [4]; 104% in assay [5]; 106% in assay [6]. Besides, the growth in assay [7] is 104%; in assay [8] it was 102%; in assay [9] it was 100%; in assay [10], 105%.

`CC1OC(n2c3ccccc3c3c4c(c5c6ccccc6[nH]c5c32)C(=O)N(CCN[C@H]2CCC[C@@H]2N)C4=O)CC(O)C1O` (stereo not given in full): the growth was 82.6% in [1]; 12.9% in assay [2]; 24.1% in [3]; 17% in assay [4]; 14.5% in assay [5]; 16.8% in assay [6]. Also, the growth in assay [7] was 23.7%; in assay [8], 42.1%; in [9], 20.3%; in assay [10], 68.6%.

As to `COc1cc(-c2nc(-c3ccc(-c4nc5ccc(F)cc5[nH]4)cc3)no2)cc(OC)c1OC`, the growth in assay [1] was 19.4%; in [2], 9.19% (active); in assay [3], 76.6%; in assay [4], 73.1%; in [5], 46.1%; in assay [6], 6.63% (active). In addition, the growth in assay [7] is 20.7%; in [8], 20.9%; in assay [9] it was 24.8%; in [10], 60.6%.

In the case of `CC(C)(C)[Si](C)(C)OC1[C@@H](CNC(N)=O)O[C@@H](n2cnc3c(NC(=O)Nc4ccccc4)ncnc32)[C@H]1O[Si](C)(C)C(C)(C)C` (stereo not given in full), the growth in assay [1] is 48.3%; in [2], -7.1% (active); in [3], 73.9%; in assay [4], 88.4%; in assay [5], 62.2%; in assay [6] it was 17%. Moreover, the growth in [7] is 76.9%; in [8] it was 83.3%; in assay [9] it was 32.3%; in [10] it was 92.7%.

In the case of `CS(=O)(=O)c1ccc(C(=O)Nc2ccc(Cl)c(-c3ccccn3)c2)c(Cl)c1`, the growth is 22.7% in assay [1]; -7.2% (active) in [2]; 14% in assay [3]; 51.1% in assay [4]; 15.5% in [5]; 7.55% (active) in [6]. Also, the growth is 10.9% in assay [7], 19.7% in assay [8], 16% in [9] and 23.2% in assay [10].

Take `CCCCCCCCCCCCCCCC1=NCCN1`: the growth in assay [1] is 0.909% (active); in [2], 4.17% (active); in assay [3] it was 82.7%; in assay [4] it was 24.8%; in assay [5], 16.1%; in assay [6], 47.6%. Besides, the growth in assay [7] was 80.6%; in [8], 76.1%; in [9], 1.64% (active); in assay [10] it was 80.7%.

With `Cn1cnc([N+](=O)[O-])c1S(=O)(=O)Oc1cccc2ccccc12`, the growth in [1] was 1.87% (active); in assay [2] it was 10.9%; in assay [3] it was 83.2%; in [4] it was 98.8%; in [5] it was 57.6%; in assay [6], 57.4%. The growth in [7] was 93%; in [8] it was 80.7%; in assay [9] it was -45.1% (active); in [10], 85.1%.

For `COc1ccc(C(=O)OC2C(OC3C(O)COC(O[C@H]4C[C@H]5[C@@H]6CC=C7C[C@@H](O)CC[C@]7(C)[C@H]6CC[C@]5(C)[C@H]4[C@H](C)C(=O)CCC(C)C)C3OC(=O)C(C)C)OCC(O)C2O)cc1` (stereo not given in full), the growth in assay [1] is -8.16% (active); in assay [2] it was 12.1%; in assay [3] it was 21.4%; in assay [4], 27.8%; in assay [5], 2.54% (active); in assay [6] it was 2.36% (active). For the same compound, the growth in [7] was -36.3% (active); in [8], -35.6% (active); in assay [9], -17.5% (active); in [10], -49.6% (active).

Take `O=C1C(Cl)=C(Nc2cccc3ccccc23)C(=O)c2ccccc21`: the growth in assay [1] is 70%; in [2], 90.3%; in assay [3], 81.6%; in [4], 92.6%; in [5], 75.6%; in assay [6], 43%. In addition, the growth is 60.9% in [7], 55.1% in [8], 32.7% in [9] and 91.4% in [10].
